Experimental data from PubChem BioAssay (NCI).
This is part of a sample that, as a whole, favours compounds with a hit. Of some 79,000 tested, about 15% had one in any assay. Unmarked numbers belong to inactive results. Activity calls are given as the source filed them. Rule as the data show it: active = growth inhibition above about 70%; inactive = the rest.

How the values were obtained:
[1] = NCI Yeast Anticancer Drug Screen. Data for the rad52 strain (AID 147);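 also: 0% = growth of vehicle-treated control cultures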; conditions: S. cerevisiae rad52 mutant growth inhibition, active compounds read high
Method in brief: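 Here a repair-compromised yeast strain receives each compound; its growth is then quantified and normalised to vehicle-only controls.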

[2] = NCI Yeast Anticancer Drug Screen. Data for the wt1 strain (AID 149);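 also: 0% = growth of vehicle-treated wt1 cultures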; conditions: S. cerevisiae wt1 strain (SPY 50644) growth inhibition, active compounds read high
Method in brief: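 Using yeast strain wt1, compound-induced growth inhibition was determined against vehicle-treated cultures.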

[3] = NCI Yeast Anticancer Drug Screen. Data for the rad50EPP+ strain (AID 151);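 also: 0% = growth of vehicle-treated control cultures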; conditions: S. cerevisiae rad50 mutant strain, active compounds read high
Method in brief: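 Read-out is yeast growth inhibition relative to vehicle; cells used were the rad50EPP+ strain.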

[4] = NCI Yeast Anticancer Drug Screen. Data for the mgt1 strain (AID 153); conditions: S. cerevisiae mgt1 mutant growth inhibition, active compounds read high
Method in brief: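 Measured: inhibition of mgt1 yeast growth by compound, normalized to vehicle-treated cultures.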

[5] = NCI Yeast Anticancer Drug Screen. Data for the rad50 strain (AID 155);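 also: 0% = growth of vehicle-only cultures of the same strain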; conditions: S. cerevisiae rad50 strain growth inhibition, active compounds read high
Method in brief: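 Relative growth inhibition (compound vs vehicle) was measured in yeast with a defined repair-gene alteration.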

[6] = NCI Yeast Anticancer Drug Screen. Data for the mec2-1 strain (AID 157); conditions: S. cerevisiae mec2-1 strain, active compounds read high
Method in brief: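 Using mec2-1 yeast: add compound, measure growth, express inhibition versus vehicle-treated cultures.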

[7] = NCI Yeast Anticancer Drug Screen. Data for the rad14 strain (AID 159);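 also: 0% = growth of vehicle-treated control cultures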; conditions: S. cerevisiae rad14 strain growth inhibition, active compounds read high
Method in brief: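 Screen for anticancer potential: a yeast strain altered in DNA damage repair is grown with compound, and reduced growth is quantified against vehicle controls.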

[8] = NCI Yeast Anticancer Drug Screen. Data for the sgs1 mgt1 strain (AID 161);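 also: 0% = growth of cultures given vehicle only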; conditions: S. cerevisiae sgs1 mgt1 strain, active compounds read high
Method in brief: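 Percent growth inhibition was derived by comparing compound-exposed mutant yeast with vehicle-exposed cultures. The strain carries alterations in DNA damage repair.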

[9] = NCI Yeast Anticancer Drug Screen. Data for the CLN2oe strain (AID 163);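 also: 0% = growth of vehicle-only control cultures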; conditions: S. cerevisiae CLN2oe strain, active compounds read high
Method in brief: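 Whole-cell yeast growth assay. A strain engineered for altered cell-cycle control received compound, and inhibition relative to vehicle-treated cultures was recorded.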

[10] = NCI Yeast Anticancer Drug Screen. Data for the cln2 rad14 strain (AID 165);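 also: 0% = growth equal to vehicle treated cultures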; conditions: S. cerevisiae cln2 rad14 strain, active compounds read high
Method in brief: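 Yeast strain cln2 rad14, bearing defects in cell cycle control and DNA repair, serves as the test system; values reflect growth inhibition compared with vehicle.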

[11] = NCI Yeast Anticancer Drug Screen. Data for the bub3 strain (AID 167); conditions: S. cerevisiae bub3 mutant strain, active compounds read high
Method in brief: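 Screening used yeast with an engineered genetic alteration affecting cell cycle control. Compound-exposed cultures were compared with vehicle cultures, and reduced growth was taken as inhibition.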

[12] = NCI Yeast Anticancer Drug Screen. Data for the wt2 strain (AID 169);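 also: 0% = growth of vehicle-treated yeast cultures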; conditions: S. cerevisiae wt2 strain growth inhibition, active compounds read high
Method in brief: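 Treated yeast vs. vehicle-treated yeast: growth inhibition determined.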

[13] = NCI Yeast Anticancer Drug Screen. Data for the sgs1 strain (AID 173);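 also: 0% = growth of vehicle-only control cultures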; conditions: S. cerevisiae sgs1 mutant, active compounds read high
Method in brief: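 A genetically defined yeast mutant is incubated with the test compound, and its growth is compared to that of the same strain given vehicle.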

[14] = NCI Yeast Anticancer Drug Screen. Data for the mlh1 rad18 strain (AID 175); conditions: S. cerevisiae mlh1 rad18 strain growth inhibition, active compounds read high
Method in brief: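 Steps: expose repair-defective yeast to compound; measure growth; express inhibition against vehicle-treated controls.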

[15] = NCI Yeast Anticancer Drug Screen. Data for the rad18 strain (AID 177); conditions: S. cerevisiae rad18 mutant growth inhibition, active compounds read high
Method in brief: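 Measured value is growth inhibition of a yeast strain bearing a DNA repair alteration, referenced to vehicle-treated cells.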

[16] = at 5.0 µM (retest, dose inferred, filed as 0.5)
[17] = at 50.0 µM (retest, dose inferred, filed as 5.0)

CN(C)c1nc(=Nc2cccc(Cl)c2)ss1
growth inhibition ([1]; at 1.2 µM): 7%
growth inhibition ([1]; at 3.7 µM): 34%
growth inhibition ([1]; at 11.0 µM): 89% (active)
growth inhibition ([1]; at 33.0 µM): 99% (active)
growth inhibition ([1]; at 100.0 µM): 99% (active)
growth inhibition ([2]; at 1.2 µM): 7%
growth inhibition ([2]; at 3.7 µM): 20%
growth inhibition ([2]; at 11.0 µM): 63%
growth inhibition ([2]; at 33.0 µM): 99% (active)
growth inhibition ([2]; at 100.0 µM): 99% (active)
growth inhibition ([3]; at 1.2 µM): 9%
growth inhibition ([3]; at 3.7 µM): 42%
growth inhibition ([3]; at 11.0 µM): 92% (active)
growth inhibition ([3]; at 33.0 µM): 99% (active)
growth inhibition ([3]; at 100.0 µM): 99% (active)
growth inhibition ([4]; at 1.2 µM): 9%
growth inhibition ([4]; at 3.7 µM): 47%
growth inhibition ([4]; at 11.0 µM): 98% (active)
growth inhibition ([4]; at 33.0 µM): 99% (active)
growth inhibition ([4]; at 100.0 µM): 99% (active)
growth inhibition ([5]; at 1.2 µM): 5%
growth inhibition ([5]; at 3.7 µM): 32%
growth inhibition [5, 16]: 75% (active)
growth inhibition ([5]; at 11.0 µM): 89% (active)
growth inhibition ([5]; at 33.0 µM): 99% (active)
growth inhibition [5, 17]: 99% (active)
growth inhibition ([5]; at 50.0 µM): 99.5% (active)
growth inhibition ([5]; at 100.0 µM): 99% (active)
growth inhibition ([6]; at 1.2 µM): 11%
growth inhibition ([6]; at 3.7 µM): 28%
growth inhibition [6, 16]: 56%
growth inhibition ([6]; at 11.0 µM): 96% (active)
growth inhibition ([6]; at 33.0 µM): 100% (active)
growth inhibition [6, 17]: 99% (active)
growth inhibition ([6]; at 50.0 µM): 99.7% (active)
growth inhibition ([6]; at 100.0 µM): 100% (active)
growth inhibition ([7]; at 1.2 µM): 6%
growth inhibition ([7]; at 3.7 µM): 30%
growth inhibition ([7]; at 11.0 µM): 97% (active)
growth inhibition ([7]; at 33.0 µM): 99% (active)
growth inhibition ([7]; at 100.0 µM): 99% (active)
growth inhibition [8, 16]: 90% (active)
growth inhibition [8, 17]: 99% (active)
growth inhibition ([8]; at 50.0 µM): 99.7% (active)
growth inhibition ([9]; at 1.2 µM): -5%
growth inhibition ([9]; at 3.7 µM): 11%
growth inhibition ([9]; at 11.0 µM): 71% (active)
growth inhibition ([9]; at 33.0 µM): 99% (active)
growth inhibition ([9]; at 100.0 µM): 99% (active)
growth inhibition [10, 16]: 17%
growth inhibition [10, 17]: 99% (active)
growth inhibition ([10]; at 50.0 µM): 99.4% (active)
growth inhibition ([11]; at 1.2 µM): 1%
growth inhibition ([11]; at 3.7 µM): 28%
growth inhibition [11, 16]: 69%
growth inhibition ([11]; at 11.0 µM): 98% (active)
growth inhibition ([11]; at 33.0 µM): 99% (active)
growth inhibition [11, 17]: 98% (active)
growth inhibition ([11]; at 50.0 µM): 98.3% (active)
growth inhibition ([11]; at 100.0 µM): 99% (active)
growth inhibition ([12]; at 1.2 µM): 9%
growth inhibition ([12]; at 3.7 µM): 32%
growth inhibition ([12]; at 11.0 µM): 90% (active)
growth inhibition ([12]; at 33.0 µM): 99% (active)
growth inhibition ([12]; at 100.0 µM): 99% (active)
growth inhibition ([13]; at 1.2 µM): 15%
growth inhibition ([13]; at 3.7 µM): 52%
growth inhibition ([13]; at 11.0 µM): 95% (active)
growth inhibition ([13]; at 33.0 µM): 99% (active)
growth inhibition ([13]; at 100.0 µM): 99% (active)
growth inhibition [14, 16]: 89% (active)
growth inhibition [14, 17]: 99% (active)
growth inhibition ([14]; at 50.0 µM): 99.5% (active)
growth inhibition ([15]; at 1.2 µM): 12%
growth inhibition ([15]; at 3.7 µM): 48%
growth inhibition ([15]; at 11.0 µM): 97% (active)
growth inhibition ([15]; at 33.0 µM): 99% (active)
growth inhibition ([15]; at 100.0 µM): 99% (active)

O=C(O)C1CC(c2ccccc2)=NN1c1ccccc1 (stereo not drawn)
growth inhibition ([1]; at 1.2 µM): -28%
growth inhibition ([1]; at 3.7 µM): -9%
growth inhibition ([1]; at 11.0 µM): 4%
growth inhibition ([1]; at 33.0 µM): 58%
growth inhibition ([1]; at 100.0 µM): 95% (active)
growth inhibition ([2]; at 1.2 µM): -60%
growth inhibition ([2]; at 3.7 µM): -56%
growth inhibition ([2]; at 11.0 µM): -50%
growth inhibition ([2]; at 33.0 µM): -11%
growth inhibition ([2]; at 100.0 µM): 93% (active)
growth inhibition ([3]; at 1.2 µM): -17%
growth inhibition ([3]; at 3.7 µM): -17%
growth inhibition ([3]; at 11.0 µM): -9%
growth inhibition ([3]; at 33.0 µM): -3%
growth inhibition ([3]; at 100.0 µM): 51%
growth inhibition ([4]; at 1.2 µM): -48%
growth inhibition ([4]; at 3.7 µM): -56%
growth inhibition ([4]; at 11.0 µM): -41%
growth inhibition ([4]; at 33.0 µM): -1%
growth inhibition ([4]; at 100.0 µM): 95% (active)
growth inhibition ([5]; at 1.2 µM): -10%
growth inhibition ([5]; at 3.7 µM): -11%
growth inhibition [5, 16]: 27%
growth inhibition ([5]; at 11.0 µM): -1%
growth inhibition ([5]; at 33.0 µM): 33%
growth inhibition [5, 17]: 84% (active)
growth inhibition ([5]; at 50.0 µM): 19.4%
growth inhibition ([5]; at 100.0 µM): 95% (active)
growth inhibition ([6]; at 1.2 µM): -45%
growth inhibition ([6]; at 3.7 µM): -53%
growth inhibition [6, 16]: 27%
growth inhibition ([6]; at 11.0 µM): -42%
growth inhibition ([6]; at 33.0 µM): -43%
growth inhibition [6, 17]: 84% (active)
growth inhibition ([6]; at 50.0 µM): 59.8%
growth inhibition ([6]; at 100.0 µM): 92% (active)
growth inhibition ([7]; at 1.2 µM): -19%
growth inhibition ([7]; at 3.7 µM): -15%
growth inhibition ([7]; at 11.0 µM): -18%
growth inhibition ([7]; at 33.0 µM): 28%
growth inhibition ([7]; at 100.0 µM): 97% (active)
growth inhibition [8, 16]: -12%
growth inhibition [8, 17]: 25%
growth inhibition ([8]; at 50.0 µM): 58.6%
growth inhibition ([9]; at 1.2 µM): -5%
growth inhibition ([9]; at 3.7 µM): 17%
growth inhibition ([9]; at 11.0 µM): 22%
growth inhibition ([9]; at 33.0 µM): 29%
growth inhibition ([9]; at 100.0 µM): 97% (active)
growth inhibition [10, 16]: -15%
growth inhibition [10, 17]: -61%
growth inhibition ([10]; at 50.0 µM): 62.8%
growth inhibition ([11]; at 1.2 µM): -28%
growth inhibition ([11]; at 3.7 µM): -22%
growth inhibition [11, 16]: -7%
growth inhibition ([11]; at 11.0 µM): -20%
growth inhibition ([11]; at 33.0 µM): -10%
growth inhibition [11, 17]: 78% (active)
growth inhibition ([11]; at 50.0 µM): 46%
growth inhibition ([11]; at 100.0 µM): 94% (active)
